Values joined by “and” are separate entries in the source; they are usually repeats but may differ in a detail not shown here. Equal values may be shown once. In all, about 350,000 compounds went through this assay and about 9,900 (2.8%) were called active. About 15% were inconclusive and are not listed. Calls come from the whole dose curve; as a rule, active = well fitted activation curve with a large enough effect; inconclusive = small, poorly fitted or top-dose-only effect; inactive = no such curve, though single readings can be large or run the other way. What follows is part of a selection rich in actives, with near analogues and random picks from the rest. Some structures have more than one record in an assay (separate samples or runs), and their calls can disagree.
assay: A quantitative high throughput screen for small molecules that induce DNA re-replication in MCF 10a normal breast cells.; note: nearly all actives have a fitted effect of over 50% in size; for activity, positive = re-replication: % of control where 0% means no effect; details: MCF 10A DNA re-replication, Hoechst nuclear intensity, 48 h; series mostly up to 46.1 µM; activity, positive = re-replication: at the top concentration
Potency is the fitted concentration of half-maximal effect.

Compound	activity, positive = re-replication	Potency
C=CCSc1nsc(NC(=O)Nc2cccc(C(C)=O)c2)n1	4.65% (inactive)	–
CC(C)Cc1nnc(N)s1	-4.14% (inactive)	–
CN(c1ccccc1)S(=O)(=O)c1cc(C(=O)N2CCN(c3ncccn3)CC2)ccc1Cl	–	20.6 µM (active)
Cc1ccc(NC(=O)C2CCC(C(C)(C)C)CC2)cc1S(=O)(=O)N1CCOCC1 (centres undefined)	–	18.4 µM (active)
COc1ccc(NS(=O)(=O)c2ccc(N3CCOCC3)c(NC(=O)/C=C/C(=O)O)c2)cc1	-2.55% (inactive)	–
CC(C)(C)OC(=O)C[C@@H]1C/C=C\C[C@@H](CC(=O)N[C@H](CO)Cc2ccccc2)C(=O)NCCOC1=O	-7.09% (inactive)	–
C[C@H](CO)N1C[C@H](C)[C@@H](CN(C)Cc2ccc(-c3ccccc3)cc2)Oc2ccc(NC(=O)Cn3cnnn3)cc2C1=O	4.97% (inactive)	–
COc1ccc(-c2csc(NC(=O)COC(=O)c3ccc(Br)o3)n2)cc1	0.665% (inactive)	–
Fc1ccccc1-c1cc2cc3c(cc2cn1)OCO3	20.3% (inactive)	–
O=C(N/N=C/c1ccc2c(c1)OCO2)C(=O)N1CCCC1	14.4% (inactive)	–
O=c1c2ccccc2ncn1CCc1ccncc1	-0.822% (inactive)	–
CC1CC(=O)Nc2ccccc2N1C(=O)COc1ccc2cc(Br)ccc2c1 (centres undefined)	29.2% (inactive)	–
CC(NC(=O)COC(=O)CCC(=O)c1ccc(Cl)cc1)c1ccccc1 (centres undefined)	0.61% (inactive)	–
CCc1nc(C)cn1S(=O)(=O)c1cc(OC)c(C)cc1C	1.93% (inactive)	–
O=C(/C=C\c1ccc2c(c1)OCO2)NC1(C(=O)Nc2ccc3c(c2)OCCO3)CCCCC1	9.05% (inactive)	–
Cn1c(N)cc(=O)n(C)c1=S	0.759% (inactive)	–
CCN(C(=O)COC(=O)c1c(C)nn(-c2ccccc2)c1Cl)c1c(N)n(Cc2ccccc2)c(=O)[nH]c1=O	-1.57% (inactive)	–
Cc1c(NC(=O)C(C)OC(=O)c2ccccc2O)c(=O)n(-c2ccccc2)n1C (centres undefined)	-8.76% (inactive)	–
O=C1OC(Cc2ccccc2)C(c2ccccc2)C1=O (centres undefined)	11.9% (inactive)	–
O=C(O)c1ccc([N+](=O)[O-])cc1Sc1ccsc1	5.85% (inactive)	–
CC(C)(C)OC(=O)N/N=C/c1cn(-c2ccccc2)nc1-c1cccnc1	7.39% (inactive)	–
O=C(CSc1ccccc1)Nc1cccc(S(=O)(=O)N2CCCCC2)c1	23% (inactive)	–
Cc1ccc(C(C)C)cc1OCC(=O)Nc1ccccc1N1CCCC1	–	20.6 µM (active)
O=C(Nc1ccccc1)Nc1nc2ccccc2s1	-1.93% (inactive)	–
Cc1ccc(N(CC(=O)Nc2cccc(N(C)S(C)(=O)=O)c2)S(C)(=O)=O)cc1	-6.44% (inactive)	–

Compound	activity, positive = re-replication	Potency
COc1ccc(CNC(=O)C[C@H]2C[C@H](C(=O)N3CCOCC3)[C@@]3(C)c4[nH]c5cc(CCC(=O)N(C)C)ccc5c4CCN3C2=O)cc1OC	-2.67% (inactive)	–
Cc1cccc(NC(=S)N2CCC(c3nc4ccccc4s3)CC2)c1	-2.25% (inactive)	–
COCc1cc(C)nc2sc(C(=O)NC3CCCCC3)c(N)c12	27.3% (inactive)	–
Cc1ccc(NC(=O)CCC(=O)N2CCC(c3ccccc3)=N2)cc1S(=O)(=O)N1CCCCC1	–	18.4 µM (active)
NC(N)=Nc1nc(-c2ccccc2)c2cc(Cl)ccc2n1	18% (inactive)	–
COC(=O)Cc1csc(/N=C/c2c(O)n(-c3cccc(C(F)(F)F)c3)c(=O)c3ccccc23)n1	–	inactive and 3.26 µM (active)
CC[C@]1(O)CC2CN(CCc3c([nH]c4ccccc34)[C@@](C(=O)OC)(c3cc4c(cc3OC)N(C=O)[C@H]3[C@@](O)(C(=O)OC)[C@H](OC(C)=O)[C@]5(CC)C=CCN6CC[C@]43[C@@H]65)C2)C1 (some centres undefined)	–	0.651 µM (active)
CC(=NNC(=O)c1ccncc1)c1ccc(Cl)c(Cl)c1	-0.649% (inactive)	–
CCC(=O)Nc1ccc(Nc2nc(Cl)nc(Nc3ccc(NC(=O)CC)cc3)n2)cc1	0.0779% (inactive)	–
Cc1cccn2c(=O)c3cc(C#N)c(=O)n(CCCN4CCOCC4)c3nc12	–	18.4 µM (active)
CC1(C)CC(=O)C=C(c2ccc(Cl)c(C(F)(F)F)c2)C1	84.6% (inactive)	–
C=CCNc1nc(N)c(C(=C(C#N)C#N)c2ccccc2)s1	–	16.4 µM (active)
CCOC(=O)C1=C(c2ccc(OC)cc2)C(=O)c2ccccc2C1=O	–	2.91 µM (active)
O=C(CNC(=O)c1n[nH]c2ccccc12)Nc1cc(Cl)ccc1Cl	4.67% (inactive)	–
Nn1c(SCC(=O)Nc2ccc3c(c2)CCC3)nnc1C1CC1	-0.587% (inactive)	–
CC(=O)Nc1ccc(NC(=O)CCCNC(=O)c2ccc(Cl)cc2)cc1	4.76% (inactive)	–
C#CCOCCOCCOCCNc1nc(N2CCN(C(=O)[C@H](CO)n3cc([C@@H](N)C(C)C)nn3)CC2)nc(N2CCN(C(=O)[C@H](CCC(=O)O)n3cc([C@@H](N)[C@H](C)CC)nn3)CC2)n1	5.49% (inactive)	–
COCC(=O)Nc1ccc(Br)cc1	-6.21% (inactive)	–
O=S(=O)(Nc1cc(Cl)ccc1N1CCOCC1)c1ccccc1Cl	8.16% (inactive)	–
COc1ccc2c(c1OC)C(=O)OC2Nc1nc(-c2ccccc2)cs1 (centres undefined)	–	4.61 µM (active)
Cc1ccc(C(=O)NCCNC(=O)c2ccccc2)cc1	-1.61% (inactive)	–
N#CCC(=O)N/N=C/c1ccc(SCC(=O)Nc2ccccc2)o1	-2.9% (inactive)	–
COc1ccc(-c2csc(Nc3ccccn3)n2)cc1	0.252% (inactive)	–
Cc1cccc(NC(=O)/C(=C\c2ccco2)NC(=O)c2ccccc2)c1	4.86% (inactive)	–

Source: PubChem BioAssay AID624296 (National Center for Advancing Translational Sciences (NCATS), 2012)
